Experimental data as given in PubChem BioAssay AID2551 (National Center for Advancing Translational Sciences (NCATS), 2010).
Out of some 310,000 compounds screened, about 17,000 (5.5%) were called active. Another 11% or so got no clear call; they are omitted. This is one part of a sample in which actives are shown more often than they occur. The call rests on the fitted dose curve; in most records, active means well fitted inhibition curve with a large enough effect; inconclusive means small, poorly fitted or top-dose-only effect, or effect the other way; inactive means no such curve, though single readings can be large or run the other way.

Each compound was assayed against Nuclear receptor ROR-gamma (Mus musculus) (UniProt P51450) (assay: qHTS for inhibitors of ROR gamma transcriptional activity). Conditions: Drosophila S2 Gal4-RORgamma UAS-luciferase reporter, 20 h; series mostly up to 53.6 µM; activity change, negative = inhibition: at the top concentration.
Nuclear receptor ROR-gamma (Mus musculus), sequence (P51450 whole entry, looked up, the tested form may be a part): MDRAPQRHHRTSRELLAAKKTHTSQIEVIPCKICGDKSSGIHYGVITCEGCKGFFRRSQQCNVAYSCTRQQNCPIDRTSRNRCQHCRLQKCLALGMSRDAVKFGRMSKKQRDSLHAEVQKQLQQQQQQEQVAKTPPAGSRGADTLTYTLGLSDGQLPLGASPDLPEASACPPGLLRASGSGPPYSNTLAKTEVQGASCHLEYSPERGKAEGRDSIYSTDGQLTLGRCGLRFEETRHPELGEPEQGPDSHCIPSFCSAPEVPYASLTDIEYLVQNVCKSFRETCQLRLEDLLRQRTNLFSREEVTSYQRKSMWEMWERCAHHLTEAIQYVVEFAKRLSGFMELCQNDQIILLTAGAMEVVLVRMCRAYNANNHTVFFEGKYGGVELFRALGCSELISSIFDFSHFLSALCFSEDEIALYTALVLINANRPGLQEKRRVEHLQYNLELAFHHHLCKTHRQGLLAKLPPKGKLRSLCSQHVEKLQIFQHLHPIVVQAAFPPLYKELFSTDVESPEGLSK
In short: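 Using a luciferase readout, inhibitors were identified by reduced reporter activity in Drosophila cells coexpressing a copper-inducible Gal4–ROR gamma fusion and UAS-driven Photinus luciferase, incubated 20 hr after 700 uM copper sulfate.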
Further: nearly all actives have a fitted effect of over 60% in size.
On the % scale 0 is the no-effect control and ±100 the full control effect; potency means the concentration at half of the fitted maximal effect.

Potency, active:
Cc1ccc(SCCC(=O)NCc2ccccn2)cc1 8.91 µM
COc1cc(/C=C2/C(=O)ON=C2C)ccc1OCc1ccccc1F 10 µM
Cc1ccccc1-c1n[nH]c(=S)n1C 2.82 µM
CCn1c(SCC(=O)Nc2ccc(C)cc2)nc2nc3c(cc2c1=O)CCCC3 10 µM
Cc1ccc(-c2cnc(NC(=O)CCC(=O)N(C)Cc3ccccc3)n2C)cc1 2.24 µM
CC1CCCCC1NC(=O)/C(C#N)=C/C=C/c1ccccc1[N+](=O)[O-] (stereo not given) 8.91 µM
COc1ccc(C2=NN(c3nc4ccccc4s3)C(=O)C2)cc1 5.62 µM
C=CC[n+]1c(-c2ccc(C)cc2)csc1NNC(=O)Nc1ccccc1 14.1 µM
Cc1ccc(NC(=S)Nc2ccc(F)cc2)cc1 11.2 µM
COc1cccc(C2c3[nH]c4ccccc4c3CCN2Cc2cccc(C)n2)c1 (stereo not given) 12.6 µM
O=[N+]([O-])c1cccc(/C([O-])=C(/C(=S)Nc2ccccc2F)[n+]2ccccc2)c1 12.6 µM

Activity change, negative = inhibition, inactive:
O=C(CCS(=O)(=O)c1ccc2c(c1)NC(=O)CS2)NCc1ccccc1Cl -16.6%
CCOc1ccc2[nH]c3nc(SCC(=O)NC4CCCC4)nnc3c2c1 -11.8%
CCOC(=O)c1ccc(NC(=O)c2ccc(NC(=O)C3CCCO3)cc2)cc1 (stereo not given) -2.12%
CCOc1cccc(-c2nnc(SCC(=O)NC3CC3)n2C)c1 -31.3%
CN(C)N1C(N)=C(C#N)C(c2ccc(Br)cc2)C2=C1CCCC2=O (stereo not given) 3.08%
Cc1ccc(C)c(NC(=S)NCC(c2cccnc2)N2CCOCC2)c1 (stereo not given) -15.5%
COc1cccc(NC(=O)CN(C)C(=O)Cc2ccc(Cl)cc2Cl)c1 3.05%
CCCCNC(=O)CCn1c(=S)[nH]c2cc3c(cc2c1=O)OCO3 -20.7%
CCCN1C2CCCC1CC(NC(=O)c1cccc(OC)c1)C2 (stereo not given) -2.82%
Nc1ccc(-c2nnc(-c3ccccc3)o2)cc1 4.3%
COCCNC(=O)CN(Cc1ccco1)C(=O)CCC(=O)Nc1nccs1 -1.62%
CNS(=O)(=O)c1cccc(C(=O)NC2CCCc3ccccc32)c1 (stereo not given) -15.4%
O=C(NCc1cccc(Cl)c1)C1CCC(=O)N(C2CC2)C1 (stereo not given) 1.36%
CCN(C(=O)C1CCCN(c2nc(-c3ccc(OC)cc3)no2)C1)c1ccc(OC)cc1 (stereo not given) 38.9%
O=C(COc1ccc(Br)cc1F)NC1CCN(Cc2ccccc2)CC1 -11%
NC(=O)Nc1ccccc1C(=O)NCCc1ccccc1 18.4%
Cc1cccn2c(=O)c3cc(C(=O)NCC4CCCO4)c(=N)n(Cc4ccc(F)cc4)c3nc12 (stereo not given) -18%
COc1ccccc1CN1CCNC(=O)C1CC(=O)N(C)CC1CCOCC1 (stereo not given) -8.85%
CCOC(=O)c1cc2ccccc2n1CC(=O)c1ccccc1 0.755%
O=C(O)c1[nH]c2ccccc2c1C(c1cccc(O)c1)c1c(C(=O)O)[nH]c2ccccc12 -7.71%
COc1ccc(C(=O)COC(=O)CNC(=O)c2cccs2)cc1Br -7.43%
COc1ccc2nc(NC(=O)[C@@H]3CCCN3C(=O)c3cccs3)sc2c1 40.9%
COC(=O)C(NC(C)=O)(Nc1nc2c(s1)CCCC2)C(F)(F)F (stereo not given) 0.2%
CCCC1=Nc2cc(C(=O)NCCN3CCCC3)ccc2Sc2ccccc21 -10.6%
Cc1ccc2c(c1)N(C(=O)CCC(=O)NCc1cccnc1)CCO2 2.85%
Cc1ccc(N(Cc2ccccc2O)C(=O)c2ccccc2F)cc1 -3.87%
O=C(O)c1cc(S(=O)(=O)N(Cc2ccccc2)c2cccc(C(F)(F)F)c2)ccc1Cl 10.3%
COC(=O)[C@@H]1CCCN1C(=O)c1cc(COc2cccc3cccnc23)on1 -12.3%
C=CCNC(=O)CCCOc1cccc(C)c1 14.2%
NS(=O)(=O)c1ccc(CCNC(=S)Nc2ccc(S(N)(=O)=O)cc2)cc1 -1.74%
OCCNc1nc2ccccc2[nH]1 -8.36%
Cc1ccccc1N1CCN(C2CCCN(C(=O)c3cn4c(C)cccc4n3)C2)CC1 (stereo not given) -3.69%
O=C(Nc1ccc(NC(=O)c2ccccc2F)cc1)c1ccccc1F 0.482%
COc1ccccc1NC(=O)C(C)OC(=O)CC1CCCC1 (stereo not given) -10.5%
Cc1nnc(SCC(=O)N/N=C/c2cn(-c3ccccc3)nc2-c2ccc(F)cc2)n1-c1ccccc1 -1.76%
CC1CCCCN1CCCNc1ccc(C(CC(N)=O)NC(=O)c2ccccc2)cc1[N+](=O)[O-] (stereo not given) -13.3%
O=S(=O)(c1ccc(Cl)cc1)c1nc(-c2ccccc2F)oc1NCCN1CCOCC1 38.8%
COc1ccc(Oc2ncc3nc(C)c(=O)n(-c4ccccc4)c3n2)cc1 -22.3%
O=C(CC1C(=O)NCCN1C(=O)c1ccc([N+](=O)[O-])cc1)Nc1cccc(Cl)c1 (stereo not given) -1.47%
COc1ccccc1Cn1c(CO)nc2ccccc21 -33.8%
Cc1ccn(CCC(=O)N2c3ccccc3CC2C)n1 (stereo not given) -3.48%
C/C(=N\c1nc2ccccc2n1C)c1cc(Cl)ccc1O -4.15%
CC1=C(C(=O)OCC2CCCCC2)C(c2ccc(F)cc2)NC(=O)N1 (stereo not given) 44%
CCCCC(=O)NCc1ccc(F)cc1 3.75%
